# In the library only some 19% were active in any assay of this set; here they are far more common.
# HepG2 viability: kills HepG2 cells in TGF-b inhibitor counter-screen | Potency, µM (titrated, usually from 46.1 µM), without a hit: at the highest dose activity change, negative = cytotoxicity, usual class: cytotoxic | 410,000 compounds, 0.76% hits | AID 588856 | HepG2 CAGA-GFP viability, ATP luminescence, 18 h; also: potency is read from the fitted curve at half-maximal effect
#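 HepG2 CAGA-GFP cells (1000/well, DMEM with 1% FBS) received compound, then TGF-beta at 500 pg/mL final, and were incubated 18 hours at 37 degrees C. Viability was read by CellTiter-Glo luminescence. Media-only wells were set as complete cell-killing and DMSO as no toxicity.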
# TDP1 inh: TDP1 (human) enzyme inhibition; Potency, µM (highest dose often 130 µM), inactives show at the top dose activity change, negative = inhibition, most hits filed as inhibitors; recombinant TDP1, AlphaScreen DNA substrate cleavage; Q9NUW8; 350,000 compounds, 0.28% hits; AID 485290; also: potency is read from the fitted curve at half-maximal effect; % is scaled to controls: 0 for no effect and ±100 for the full control effect; nearly all actives have a fitted effect of over 40% in size
# Target sequence (Q9NUW8 whole entry, looked up): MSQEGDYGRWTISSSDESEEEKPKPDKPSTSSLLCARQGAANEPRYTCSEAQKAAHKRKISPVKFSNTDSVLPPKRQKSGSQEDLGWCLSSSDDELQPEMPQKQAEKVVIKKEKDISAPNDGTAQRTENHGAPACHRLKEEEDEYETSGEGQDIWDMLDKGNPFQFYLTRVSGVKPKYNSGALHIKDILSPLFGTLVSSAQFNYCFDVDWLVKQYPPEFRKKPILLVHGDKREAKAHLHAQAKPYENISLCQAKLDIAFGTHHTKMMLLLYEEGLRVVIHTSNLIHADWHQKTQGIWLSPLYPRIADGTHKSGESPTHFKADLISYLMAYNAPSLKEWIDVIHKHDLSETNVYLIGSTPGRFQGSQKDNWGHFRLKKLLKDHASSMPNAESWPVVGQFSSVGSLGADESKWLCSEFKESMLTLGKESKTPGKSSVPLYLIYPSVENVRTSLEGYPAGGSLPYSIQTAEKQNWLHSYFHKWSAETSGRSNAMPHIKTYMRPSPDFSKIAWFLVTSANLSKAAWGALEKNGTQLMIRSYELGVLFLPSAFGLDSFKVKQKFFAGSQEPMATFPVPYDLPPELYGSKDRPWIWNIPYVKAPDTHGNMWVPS
#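 E. coli-derived human Tdp1, 1 nM final. Cpd preinc 15 min RT; substrate 15 nM final, 5 min RT; AS bead mix 10 ug/ml final, 10 min RT. Signal loss = tyrosine-FITC cleavage. No-enzyme wells = max signal.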
# IL-1B inflam inh: blocks inflammasome-driven IL-1 beta release; THP-1 LPS/ATP IL-1B secretion, AlphaLISA, 16 h; hits give low values; 360,000 compounds, 4.7% hits; AID 743279; activity change, % at 57.5 µM; in the data active = activity change below about -50%; inconclusive = mostly about -30% to -49%; also: % is scaled to controls: 0 for no effect and ±100 for the full control effect
#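 Secreted IL-1B measured by AlphaLISA bead assay after 16 h compound exposure of THP-1 cells; compounds (final up to 57.5 uM) added 1 h before LPS (250 ng/mL) and ATP (1.25 mM) stimulation; lower signal means less secretion.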
# DT40 TDP1 CPT: DT40-hTDP1 cell growth loss with CPT; chicken DT40 Tdp1-/-;hTDP1 cells + 20 nM CPT, ATP luminescence, 48 h; Potency, µM (titrated, usually from 46.2 µM), without a hit: at the top dose activity change, negative = growth inhibition, usual class: inhibitors; 420,000 compounds, 12% hits; also: potency is read from the fitted curve at half-maximal effect; % is scaled to controls: 0 for no effect and ±100 for the full control effect; nearly all actives have a fitted effect of over 55% in size
#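 Cell growth measured by CellTiter-Glo luminescence after a minimum 48 h, 37 C compound exposure with 20 nM CPT in Tdp1-knockout DT40 cells stably expressing hTDP1, seeded 400/well; qHTS titration format.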
# TDP1 cell noCPT: qHTS for Inhibitors of human tyrosyl-DNA phosphodiesterase 1 (TDP1): qHTS in cells in absence of CPT. DT40 Tdp1-/- hTDP1 cells, no CPT, ATP luminescence, 48 h. Potency, µM (titrated, usually from 46.2 µM), without a hit: top-dose activity change, negative = growth inhibition, hits mostly inhibitors. 420,000 compounds, 15% hits. AID 686978, 2013; also: potency is read from the fitted curve at half-maximal effect; % is scaled to controls: 0 for no effect and ±100 for the full control effect; nearly all actives have a fitted effect of over 55% in size
#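 Luminescent ATP content (CellTiter-Glo) served as the growth readout. Knockout chicken DT40 cells expressing human TDP1 were exposed to compounds without camptothecin for a minimum 48 hr at 37 °C.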
# TGFb SMAD3 inh: TGF-b pathway inhibition | HepG2 CAGA-GFP TGF-b/SMAD3 reporter, GFP fluorescence, 18 h; TGF-beta stimulated, 500 pg/mL final | Potency, µM (doses to about 46.1 µM), without a hit: at the highest dose activity, negative = inhibition, actives largely listed as inhibitors | 410,000 compounds, 1.2% hits; also: potency is read from the fitted curve at half-maximal effect; % is scaled to controls: 0 for no effect and ±100 for the full control effect; nearly all actives have a fitted effect of over 65% in size
#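 Read-out: total well GFP (ex488/em500-530) summed from mean per-cell fluorescence. Cells: HEPG2 CAGA-GFP, 1% FBS DMEM, 18 h at 37 degrees C with 500 pg/mL final TGF-beta. Unstimulated wells served as the full-inhibition control; stimulated DMSO wells = 0%.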
# * marks the source's active call; other numbers are inactive results; ? = inconclusive; · = no result given; [ ] = another dose, or the depositor's remark. Unless noted, calls follow the shape of the dose curve; as a rule, active = well fitted curve in the direction sought with a large enough effect; inconclusive = small, poorly fitted or top-dose-only effect, or another doubt; inactive = no such curve, though single readings can be large; an effect the other way counts as inactive or inconclusive.
SMILES,HepG2 viability,TDP1 inh,IL-1B inflam inh,DT40 TDP1 CPT,TDP1 cell noCPT,TGFb SMAD3 inh
CC(O)CCl (stereo not drawn),·,5.4%,·,·,·,·
CC(N)[C@@H](O)c1ccccc1 (stereo partly drawn),·,9.3%[56.1 µM],·,2.3%,13.2%,·
CN1Cc2c(ccc3c2OCO3)C2C(O)Cc3cc4c(cc3C21)OCO4 (stereo not drawn),·,10.7%,·,2.66µM*,1.88µM*,·
O=C1c2ccccc2C2(c3ccc(Cl)cc3)NCCN12 (stereo not drawn),-18.3%,6.2%,-53.3*,4.1%,-16.3%,12.9%
CCCCCC1C(=O)O[C@H](C)[C@@H](NC(=O)c2cccc(NC=O)c2O)C(=O)OC(C)C1OC(=O)CC(C)C (stereo partly drawn),·,14.4%[56.1 µM],·,0.0461µM*,0.0461µM*,·
CCCc1nc2ccccc2c(=O)n1-c1ccc(OC)cc1,0.9%,5.9%,11.0,?,23.1µM*,-8.2%
C[C@@H]1OC=C2[C@@H](O)[C@H]3O[C@H]3C(=O)[C@@]23[C@H]1[C@H]1C2=C([C@@H](O)[C@H]4O[C@@H]4C2=O)[C@@H]3O[C@@H]1C,·,-0.5%[21 µM],·,·,·,·
COc1ccc(N2CCN(Cc3nc4ccccc4[nH]3)CC2)cc1,7.6%,11.3%,30.6,3.0%,-7.8%,-4.7%
FC(F)(F)c1nc(N2CCN(c3ccccc3)CC2)nc2c1CCCCC2,4.5%,7.8%,11.9,?,18.4µM*,-5.0%
C=CCCC1(C(C)C)C(=O)NC(=S)NC1=O,6.7%,·,13.6,-1.5%,-9.0%,11.7%
CC12CC[C@H]3[C@@H](CCC4(O)C[C@H](O)CCC34/C=N/NC(=O)c3ccccc3F)C1(O)CCC2C1=CC(=O)OC1 (stereo partly drawn),-27.2%,·,-1.4,1.7%,20.8%,2.4%
CC1=C2[C@H]3OC(=O)[C@@H](C)[C@@H]3CC[C@@]2(C)C=CC1=O,-6.8%,5.1%,-11.5,-0.3%,0.9%,-9.6%
COC(=O)C1=C(c2ccc(OC)c(OC)c2)C[C@@H]2CC[C@H]1N2C(=O)N1CCC(C)CC1,2.7%,-0.3%,9.2,20.6µM*,10.3µM*,-0.5%
COc1ccc(-c2nn(Cc3ccccc3)cc2C(=O)NC2CC2)cc1OC,7.0%,-0.5%[56.1 µM],20.3,5.3%,13.9%,0.2%
COc1cc(C(=O)N2C[C@H]3C[C@@H](C2)c2cccc(=O)n2C3)cc(OC)c1OC,-12.1%,·,-5.9,10.3%,10.1%,0.1%
OC(CN1CC=C(c2ccccc2)CC1)c1ccccc1 (stereo not drawn),-2.7%,9.4%,-6.0,-8.8%,?,-1.2%
COc1cc2c(cc1O)C[C@H]1NCCc3cc4c(c-2c31)OCO4,-28.5%,3.9%,-26.2,18.4µM*,23.1µM*,?
COC(=O)C1=C(c2ccc(OC)c(OC)c2)C[C@@H]2CC[C@H]1N2C(=O)NC1CC1,0.5%,0.3%,1.3,?,-15.4%,3.4%
CC(C)[C@H](N)C(=O)OCC(CO)OCn1cnc2c(=O)[nH]c(N)nc21 (stereo partly drawn),·,·,·,13.3µM*,10.6µM*,·
COc1ccccc1N1CCN(C(=O)c2cc3c(-c4ccccc4F)nn(C)c3s2)CC1,16.0%,9.3%,·,?,6.51µM*,?
N#CSCSC#N,·,16.1%,·,·,·,·
CN1[C@@H]2CC[C@H]1CC(OC(=O)N1Cc3ccccc3NC1=O)C2 (stereo partly drawn),·,5.7%,·,·,·,·
CC(C)(C)c1cc([N+](=O)[O-])cc(C(C)(C)C)c1O,-40.2%,2.7%,-16.2,10.3µM*,5.17µM*,7.94µM*
CCC12CN3CCN(CC(C3)/C1=N/NC(=O)c1ccncc1)C2,8.1%,1.2%,0.0,1.9%,-4.2%,1.12µM*
Cc1cc(C(=O)Cn2nnc(-c3ccc(Cl)cc3)n2)c(C)n1-c1ccccc1,12.1%,2.7%,?,-18.2%,?,?
SMILES,HepG2 viability,TDP1 inh,IL-1B inflam inh,DT40 TDP1 CPT,TDP1 cell noCPT,TGFb SMAD3 inh
CCOc1ccc(-n2c(-c3cccs3)nc3ccccc3c2=O)cc1,-9.4%,-3.7%,21.5,?,?,2.2%
CC(Cc1ccc(C(C)(C)C)cc1)CN1CC(C)OC(C)C1 (stereo not drawn),·,14.8%,·,·,·,·
CC=C(CC)C1(CCC)C(=O)NC(=S)NC1=O,5.5%,·,-6.4,16.6%,-7.3%,-5.9%
COc1cc2nc(N3CCCN(C)CC3)nc(N(C)C3CCN(C)CC3)c2cc1OC,-56.9%,·,·,6.31µM*,6.31µM*,?
O=C(c1ccc(CNS(=O)(=O)c2ccc(Br)cc2)cc1)N1CCC2(CC1)OCCO2,-6.3%,2.5%,24.6,?,9.2µM*,5.0%
COc1ccc(-n2nnnc2C(c2ccccc2)N2CCC3(CC2)C(=O)NCN3c2ccccc2)cc1 (stereo not drawn),2.6%,·,-59.3*,?,?,?
O=C(c1ccc(Cl)cc1)C1CCCN(Cc2cccc3ncccc23)C1 (stereo not drawn),-38.4%,·,15.1,18.4µM*,14.6µM*,?
Cc1cc2ccccc2n1CCNC(=O)COc1ccccc1,0.2%,4.1%,-7.3,?,?,-15.2%
COC(=O)C1=C(c2ccc(OC(F)(F)F)cc2)C[C@@H]2CC[C@H]1N2C(=O)NCc1cccc2ccccc12,4.8%,-0.1%,-70.9*,?,?,?
NC(N)=N/N=C/c1cn(-c2ccccc2)nc1-c1cccs1,11.2µM*,1.3%,-98.4*,10.3µM*,10.3µM*,?
Cc1cccn2c(=O)c3c(nc12)N1CCC(Cc2ccccc2)CC1C1(C3)C(=O)N(C)C(=O)N(C)C1=O (stereo not drawn),-22.2%,0.0%,-19.8,18.4µM*,?,-8.9%

# From PubChem BioAssay
